The text below walks through data of PubChem BioAssay.

Assay [1] in a line: yeast TOR pathway RPL19A-GFP modulators, primary screen, cell-based, S. cerevisiae, multiplex flow cytometry (AID 1862; in the data active = percent of DMSO control GFP below about 86%;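 also: lower values mimic rapamycin by blocking the RPL19A rise seen in DMSO cells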). The settings on record: S. cerevisiae RPL19A-GFP strain, flow cytometry fluorescence, 3 h; at 10 µM; stronger effect = lower value. A general note: A flow cytometer gives signals particle by particle.
The nature of assay [2]: modulators of MEP2-GFP levels in yeast, primary screen, S. cerevisiae, multiplex flow cytometry (AID 1867;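 active = GFP response, as percent of the DMSO control, above the screen-wide mean plus 3 SD, about 139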;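 also: median GFP channel fluorescence of barcode-gated MEP2-GFP cells measured by flow cytometry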). The settings on record: S. cerevisiae MEP2-GFP strain, 3 h, at 10 µM, stronger effect = higher value, 100% means same as DMSO wells.
Assay [3] can be described thus: modulators of CIT2-GFP expression in yeast, primary screen, S. cerevisiae, GFP fusion, multiplex flow cytometry (AID 1870;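 active = percent response above a set limit, the screen-wide mean plus 3 SD, cut at about 130% in these data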;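 also: barcoded CIT2-GFP strain pooled with four other GFP strains with rapamycin as positive control; median GFP fluorescence per well over plate mean of DMSO wells so 100% = DMSO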). The settings on record: 3 h, at 10 µM, stronger effect = higher value.
Assay [4] in a line: modulators of LAP4-GFP expression in yeast, primary screen, S. cerevisiae, multiplex flow cytometry (AID 1873;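 active = GFP signal, as percent of the solvent control, above the screen mean plus 3 SD, about 149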). The settings on record: 3 h, at 10 µM, stronger effect = higher value.
Assay [5] in a line: modulators of AGP1-GFP expression in yeast TOR pathway, primary screen, cell-based, multiplex flow cytometry, S. cerevisiae (AID 1887;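 active = GFP signal above the screen-wide mean plus 3 SD, that is over about 124.5% of the solvent control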;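 also: AGP1-GFP fusion strain of S. cerevisiae within a five-strain barcoded multiplex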). Conditions: 3 h, at 10 µM, stronger effect = higher value.
The nature of assay [6]: inhibitors of CD8+ T cell-vesicle binding, pilot screen, LFA-1/ICAM-1 modulator project, MLPCN validation set, flow cytometry (AID 2523).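 As to vesicle binding response: mean PE anti-B7-1 fluorescence of CD8+ cells relative to row control; 100% = QL9-loaded vesicles with DMSO vehicle in the same plate row.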 The settings on record: 2C mouse CD8+ T cells, at 7 µM, stronger effect = lower value; double positive events: measured here: CD8+/vesicle+ event percentage.
Assay [7] addresses Integrin beta-1 (Homo sapiens) + Integrin alpha-4 (Homo sapiens) (UniProt P13612+P05556). In words: inhibition of HUTS-21 binding to VLA-4, pilot screen, VLA-4 allosteric modulator project, U937 cells, HUTS-21 mAb, flow cytometry, validation set (AID 2674;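 active = inhibition above 50%, about 3 SD of the validation set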;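 also: antibody binding induced by the VLA-4 ligand LDV present at three times its Kd; 0% = LDV ligand with antibody and no compound and 100% = antibody without LDV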). The settings on record: HUTS-21 LIBS mAb binding, at 6.7 µM, stronger effect = higher value, binding induced by LDV ligand.
Assay [8] is described as follows: superoxide lowering in aged yeast cells, pilot screen, validation compound set (AID 2706;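 active = superoxide response below 65% of plate, a cut near 3 SD across the whole screen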;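 also: yeast exposed to compound for one week at 30 degrees C before staining; 100% = mean of all compound wells on the same plate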). Conditions: S. cerevisiae aging, superoxide DHE fluorescence; at 10 µM, stronger effect = lower value.
Assay [9] addresses Beta-adrenergic receptor kinase 1 (Homo sapiens) (UniProt P25098). In words: GRK2 binders displacing RNA aptamer, biochemical, validation, human GRK2, bead flow cytometry (AID 488806;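 active = aptamer binding inhibition above 30%, about 3 SD of noise from non-fluorescent compounds; inactive = inhibition at or below 30%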). The settings on record: bead-bound GRK2, FAM-aptamer displacement, at 10 µM, stronger effect = higher value.
The target in assay [10] is AP-2 complex subunit beta (Homo sapiens) (UniProt P63010). In words: inhibitors of arrestin peptide binding to AP2, pilot screen, biochemical, validation set, GST-AP2 beads, flow cytometry (AID 504541;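 active = inhibition above 54%, about 3 SD of non-fluorescent compounds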;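 also: AP2 carries R879A mutation and is captured from E. coli lysate; bead-bound FITC arrestin peptide fluorescence measuring arrestin peptide binding to AP2; 0% = DMSO wells and 100% = excess unlabeled arrestin peptide control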). The settings on record: FITC arrestin peptide, at 10 µM, stronger effect = higher value, AP2 beta2 appendage fragment, R879A mutant.
Chain of AP-2 complex subunit beta (Homo sapiens) (P63010 whole entry, looked up, the tested form may be a part, one chain of several): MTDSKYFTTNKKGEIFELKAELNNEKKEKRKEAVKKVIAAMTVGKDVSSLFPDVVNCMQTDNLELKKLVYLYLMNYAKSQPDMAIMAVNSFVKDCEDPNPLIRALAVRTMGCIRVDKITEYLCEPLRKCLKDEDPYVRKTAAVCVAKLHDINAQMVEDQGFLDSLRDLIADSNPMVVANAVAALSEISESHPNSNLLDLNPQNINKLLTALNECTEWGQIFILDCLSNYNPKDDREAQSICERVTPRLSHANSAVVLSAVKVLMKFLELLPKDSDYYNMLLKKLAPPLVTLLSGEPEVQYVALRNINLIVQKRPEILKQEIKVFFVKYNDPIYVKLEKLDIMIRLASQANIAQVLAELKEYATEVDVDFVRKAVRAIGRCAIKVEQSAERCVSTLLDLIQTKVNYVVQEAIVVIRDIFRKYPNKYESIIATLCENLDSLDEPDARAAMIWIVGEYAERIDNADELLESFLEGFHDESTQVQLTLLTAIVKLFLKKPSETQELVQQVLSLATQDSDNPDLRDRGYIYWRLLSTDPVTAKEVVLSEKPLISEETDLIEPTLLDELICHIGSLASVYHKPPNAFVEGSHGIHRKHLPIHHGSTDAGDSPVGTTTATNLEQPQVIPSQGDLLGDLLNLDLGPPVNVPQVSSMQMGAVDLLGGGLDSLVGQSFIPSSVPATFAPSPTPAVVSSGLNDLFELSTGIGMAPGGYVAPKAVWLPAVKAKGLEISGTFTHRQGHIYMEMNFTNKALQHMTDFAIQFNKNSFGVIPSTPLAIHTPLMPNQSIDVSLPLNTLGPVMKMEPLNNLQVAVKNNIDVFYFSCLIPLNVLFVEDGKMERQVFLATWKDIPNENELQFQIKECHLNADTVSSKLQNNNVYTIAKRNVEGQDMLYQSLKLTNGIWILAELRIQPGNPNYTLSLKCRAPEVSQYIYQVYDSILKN
A short description of assay [11]: yeast V-ATPase proton transport modulators, S. cerevisiae, pHLuorin, HTS validation (AID 504600; in the data active = response above about 15%;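 also: plate controls were DMSO for no effect and reference compound for full effect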). The settings on record: S. cerevisiae pHLuorin cytosolic pH, at 10 µM, stronger effect = higher value.
Assay [12] relates to anti-desmoglein-3 scFv antibody binding to human DSG3. In words: inhibitors of anti-DSG3 scFv binding to DSG3, pilot screen, biochemical, validation compound set, bead-based, flow cytometry (AID 588368;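 active = binding below the plate cutoff, the plate median minus 3 SD, with a reading above zero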;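 also: signal is the median channel fluorescence of bead-bound GFP antibody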). The settings on record: Protein G beads, DSG3-Fc, scFv-GFP binding, at 10 µM, stronger effect = lower value.
The nature of assay [13]: inhibitors of fungal efflux pumps CDR1, CDR2, MDR1, pilot screen, validation compound set, multiplex, phenotypic (AID 588506;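 active = efflux inhibition above 0.42, the validation set average plus 4 SD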;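 also: Nile Red retained in cells so higher fluorescence means more efflux inhibition; 0 = negative control wells and 1 = enniatin B 25 µM full block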). Conditions: S. cerevisiae pump-expressing triplex, Nile Red efflux flow cytometry; at 10 µM; stronger effect = higher value; the pumps come from Candida albicans.
In assay [14] the target is ATP-binding cassette sub-family B member 6 (Homo sapiens) (UniProt Q9NP58). In words: ABCB6 transporter inhibitors, pilot screen, K562-ABCB6 cells, flow cytometry, validation set (AID 588550;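 active = inhibition above the screen-wide mean plus 3 SD, about 51%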;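 also: 0% = DMSO wells and 100% = benzethonium chloride 70 µM positive control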). Conditions: K562-ABCB6 porphyrin accumulation, 1 h, at 10 µM, stronger effect = higher value.
Chain of ATP-binding cassette sub-family B member 6 (Homo sapiens) (Q9NP58 whole entry, looked up): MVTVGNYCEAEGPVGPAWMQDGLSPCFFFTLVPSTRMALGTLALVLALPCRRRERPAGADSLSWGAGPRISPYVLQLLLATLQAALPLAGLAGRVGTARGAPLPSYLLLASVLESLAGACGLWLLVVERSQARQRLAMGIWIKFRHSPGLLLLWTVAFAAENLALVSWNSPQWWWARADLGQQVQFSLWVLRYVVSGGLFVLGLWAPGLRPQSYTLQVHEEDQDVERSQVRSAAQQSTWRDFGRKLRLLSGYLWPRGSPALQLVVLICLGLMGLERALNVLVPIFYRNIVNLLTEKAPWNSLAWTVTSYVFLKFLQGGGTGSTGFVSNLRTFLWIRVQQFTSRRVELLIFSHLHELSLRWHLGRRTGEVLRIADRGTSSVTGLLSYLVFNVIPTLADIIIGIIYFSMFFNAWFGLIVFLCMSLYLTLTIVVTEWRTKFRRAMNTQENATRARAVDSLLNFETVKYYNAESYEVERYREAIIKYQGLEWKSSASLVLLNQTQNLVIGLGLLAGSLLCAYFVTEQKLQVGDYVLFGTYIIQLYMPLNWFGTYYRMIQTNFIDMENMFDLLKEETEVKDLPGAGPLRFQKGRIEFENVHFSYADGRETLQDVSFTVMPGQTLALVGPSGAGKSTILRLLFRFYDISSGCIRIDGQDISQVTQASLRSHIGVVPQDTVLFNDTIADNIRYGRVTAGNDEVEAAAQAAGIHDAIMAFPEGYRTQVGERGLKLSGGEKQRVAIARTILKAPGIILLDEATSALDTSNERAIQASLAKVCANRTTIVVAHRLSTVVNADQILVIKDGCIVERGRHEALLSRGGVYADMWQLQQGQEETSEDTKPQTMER
Assay [15] can be described thus: promoters of myeloid differentiation in arrested cells, primary screen, cell-based, GFP/MAC1 double positive, flow cytometry, validation set (AID 588685;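 active = differentiation response of at least 50%, scaled between solvent and reference control, from cells with both markers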;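 also: compound exposure lasts four days before antibody staining and flow analysis; 0% = DMSO wells and 100% = 5 µM fulvestrant positive control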). The settings on record: ER-HoxA9 marrow cells, stronger effect = higher value, normalized: vehicle 0, fulvestrant 100.

Each structure is given as a SMILES string. Results filed as inconclusive are left out. Calls of active or inactive are those of the source.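 The calls were made as follows, unless noted: active = response below a set limit, under 55% cells CD8-positive and vesicle-bound, and CD8 cells' 90th-percentile brightness under 279; inactive = the rest.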

What is called inhibition is the drop in the measured response relative to a control, in per cent.

Chain of Beta-adrenergic receptor kinase 1 (Homo sapiens) (P25098 whole entry, looked up): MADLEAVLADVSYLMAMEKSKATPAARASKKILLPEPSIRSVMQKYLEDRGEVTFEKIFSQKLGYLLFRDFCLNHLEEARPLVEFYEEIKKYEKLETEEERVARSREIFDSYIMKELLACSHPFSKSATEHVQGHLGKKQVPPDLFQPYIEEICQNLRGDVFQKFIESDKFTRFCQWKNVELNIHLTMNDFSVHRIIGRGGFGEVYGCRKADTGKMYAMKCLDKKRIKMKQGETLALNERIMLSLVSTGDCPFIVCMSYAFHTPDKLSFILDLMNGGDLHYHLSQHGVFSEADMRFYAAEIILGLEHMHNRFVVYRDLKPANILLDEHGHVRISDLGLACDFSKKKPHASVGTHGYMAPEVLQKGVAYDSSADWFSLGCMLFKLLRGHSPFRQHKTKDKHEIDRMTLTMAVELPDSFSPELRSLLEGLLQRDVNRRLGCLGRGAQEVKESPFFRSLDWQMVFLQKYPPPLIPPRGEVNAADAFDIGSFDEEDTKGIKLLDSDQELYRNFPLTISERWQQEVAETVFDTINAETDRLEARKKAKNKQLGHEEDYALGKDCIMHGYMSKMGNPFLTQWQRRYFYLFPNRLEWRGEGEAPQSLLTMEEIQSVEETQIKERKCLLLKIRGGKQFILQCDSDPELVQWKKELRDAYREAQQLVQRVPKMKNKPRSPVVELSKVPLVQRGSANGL
Chain of Integrin beta-1 (Homo sapiens) + Integrin alpha-4 (Homo sapiens) (P05556 whole entry, looked up): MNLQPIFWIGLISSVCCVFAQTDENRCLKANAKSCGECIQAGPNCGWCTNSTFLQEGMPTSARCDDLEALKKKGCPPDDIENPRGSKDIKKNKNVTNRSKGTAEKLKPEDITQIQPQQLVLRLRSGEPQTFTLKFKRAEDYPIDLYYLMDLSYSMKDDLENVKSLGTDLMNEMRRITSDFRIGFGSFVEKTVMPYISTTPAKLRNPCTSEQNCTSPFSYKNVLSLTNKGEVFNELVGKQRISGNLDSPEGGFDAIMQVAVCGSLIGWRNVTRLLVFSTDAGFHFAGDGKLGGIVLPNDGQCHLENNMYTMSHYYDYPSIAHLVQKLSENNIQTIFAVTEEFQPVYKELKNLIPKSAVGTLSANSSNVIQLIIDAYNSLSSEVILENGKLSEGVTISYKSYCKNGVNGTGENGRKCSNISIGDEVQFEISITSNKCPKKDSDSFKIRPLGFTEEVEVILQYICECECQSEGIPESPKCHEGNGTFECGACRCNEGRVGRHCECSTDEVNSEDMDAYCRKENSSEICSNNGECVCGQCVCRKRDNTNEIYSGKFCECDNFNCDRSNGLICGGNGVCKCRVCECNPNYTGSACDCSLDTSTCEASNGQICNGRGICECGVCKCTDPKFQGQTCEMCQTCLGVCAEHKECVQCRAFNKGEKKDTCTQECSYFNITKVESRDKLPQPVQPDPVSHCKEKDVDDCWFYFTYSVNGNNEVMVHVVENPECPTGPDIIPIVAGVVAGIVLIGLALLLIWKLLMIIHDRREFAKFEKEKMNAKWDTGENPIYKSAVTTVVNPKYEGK
Chain of Integrin beta-1 (Homo sapiens) + Integrin alpha-4 (Homo sapiens) (P13612 whole entry, looked up): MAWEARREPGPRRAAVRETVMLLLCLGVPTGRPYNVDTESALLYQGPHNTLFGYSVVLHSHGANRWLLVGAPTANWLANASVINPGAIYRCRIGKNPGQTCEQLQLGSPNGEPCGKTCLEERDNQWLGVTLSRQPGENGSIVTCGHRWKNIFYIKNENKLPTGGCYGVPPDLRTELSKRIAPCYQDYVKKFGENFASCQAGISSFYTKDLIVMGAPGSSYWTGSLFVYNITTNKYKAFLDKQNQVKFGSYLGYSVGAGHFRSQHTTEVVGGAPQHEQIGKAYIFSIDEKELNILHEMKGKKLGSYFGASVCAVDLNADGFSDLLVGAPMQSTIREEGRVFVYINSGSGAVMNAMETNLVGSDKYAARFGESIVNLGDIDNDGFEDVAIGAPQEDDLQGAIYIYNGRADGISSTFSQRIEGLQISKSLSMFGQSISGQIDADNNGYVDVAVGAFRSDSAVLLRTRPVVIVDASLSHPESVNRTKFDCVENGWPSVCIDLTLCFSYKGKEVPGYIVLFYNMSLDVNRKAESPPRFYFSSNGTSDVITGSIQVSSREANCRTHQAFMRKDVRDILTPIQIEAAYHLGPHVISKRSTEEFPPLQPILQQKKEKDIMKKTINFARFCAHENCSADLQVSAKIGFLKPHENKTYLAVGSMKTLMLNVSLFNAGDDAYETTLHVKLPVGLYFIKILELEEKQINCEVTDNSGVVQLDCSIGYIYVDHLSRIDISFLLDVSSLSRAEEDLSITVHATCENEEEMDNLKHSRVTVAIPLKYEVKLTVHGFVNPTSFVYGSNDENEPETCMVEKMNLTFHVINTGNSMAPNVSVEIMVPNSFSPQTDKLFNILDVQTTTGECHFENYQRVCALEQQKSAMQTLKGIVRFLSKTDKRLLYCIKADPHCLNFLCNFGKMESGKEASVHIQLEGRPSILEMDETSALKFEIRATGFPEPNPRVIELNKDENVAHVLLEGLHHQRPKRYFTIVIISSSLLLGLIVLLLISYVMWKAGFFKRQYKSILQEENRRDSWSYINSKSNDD

On to `COc1ccc(CCNC(=O)C(=O)Nc2ccc3c(c2)OCO3)cc1OC`, for which the percent of DMSO control GFP in assay [1] was 104% (inactive). Also, the results for the GFP response vs DMSO in assay [2] and in assay [4] were 104% (inactive) and 101% (inactive), respectively. The percent response of DMSO control in assay [3] is 107% (inactive). The GFP response, % of DMSO in assay [5] was 101% (inactive). This compound also registered a double positive events in assay [6] of 65.2%. Also, the vesicle binding response in [6] was 220% (inactive). For the same compound, the inhibition is -4.9% (inactive) in [7], -11.2% (inactive) in assay [10] and 10% (inactive) in assay [14]. Also, the superoxide response (% of plate) in assay [8] is 96.1% (inactive). Further, the aptamer binding inhibition in [9] is 5% (inactive). Also, the response in assay [11] was 6.72% (inactive). In addition, the binding (% of control) in assay [12] is 94.1% (inactive). Also, the efflux inhibition (fraction of control) in assay [13] was -0.16 (inactive). The differentiation response in assay [15] is -1.82% (inactive).
In the case of `COc1ccc2nc(NC(=O)Nc3ccccc3)sc2c1`, the percent of DMSO control GFP in [1] is 105% (inactive). Besides, the GFP response vs DMSO in assay [2] is 96.9% (inactive); in [4], 89.3% (inactive). Moreover, the percent response of DMSO control in assay [3] is 111% (inactive). In addition, in assay [5], the GFP response, % of DMSO was 96% (inactive). Moreover, in [6], the double positive events was found to be 50.6%. In addition, the vesicle binding response in assay [6] is 173% (inactive). Besides, the inhibition in assay [7] is 10% (inactive); in assay [10] it was 0.98% (inactive); in assay [14], 1% (inactive). In addition, the superoxide response (% of plate) in assay [8] is 92.7% (inactive). Besides, in assay [9], the aptamer binding inhibition is -1% (inactive). The response in assay [11] is 70.8% (active). Also, the binding (% of control) in assay [12] is 95.7% (inactive). The efflux inhibition (fraction of control) in assay [13] is -0.47 (inactive). Also, the differentiation response in assay [15] was -22.8% (inactive).
`CC(C)(C)NC[C@H](O)COc1nsnc1N1CCOCC1`: the percent of DMSO control GFP in assay [1] is 94.4% (inactive). The GFP response vs DMSO in assay [2] was 136% (inactive); in [4], 78.7% (inactive). In addition, the percent response of DMSO control in [3] is 108% (inactive). Further, the GFP response, % of DMSO in [5] was 93.1% (inactive). This compound came in with a double positive events in assay [6] of 70.5%. Moreover, the vesicle binding response in assay [6] is 173% (inactive). The inhibition in [7] was 17.1% (inactive); in [10], -3.6% (inactive); in assay [14], 9% (inactive). In assay [8], the superoxide response (% of plate) was 91.1% (inactive). Further, in assay [9], the aptamer binding inhibition is 3% (inactive). Moreover, in assay [11], the response is 4.73% (inactive). Further, the binding (% of control) in assay [12] is 96.3% (inactive). Further, in assay [13], the efflux inhibition (fraction of control) was 0.05 (inactive). For the same compound, the differentiation response in [15] was -0.82% (inactive).
Regarding `CC1(C)NC(C(=O)O)Cc2c1[nH]c1ccccc21` (centres undefined), in assay [1], the percent of DMSO control GFP was 112% (inactive). The values for the GFP response vs DMSO in assay [2] and in assay [4] were 106% (inactive) and 98.4% (inactive), respectively. For the same compound, the percent response of DMSO control in assay [3] is 109% (inactive). The GFP response, % of DMSO in assay [5] was 105% (inactive). The same compound displayed a double positive events in assay [6] of 62.5%. For the same compound, the vesicle binding response in assay [6] is 175% (inactive). Also, the inhibition in assay [7] is 5.36% (inactive); in assay [10], 14.4% (inactive); in assay [14] it was 8% (inactive). Further, the superoxide response (% of plate) in assay [8] was 97.5% (inactive). The aptamer binding inhibition in [9] was 1% (inactive). In addition, the response in assay [11] is -1.17% (inactive). Further, the binding (% of control) in [12] is 112% (inactive). The efflux inhibition (fraction of control) in [13] was 0.1 (inactive). Further, the differentiation response in assay [15] is -16.4% (inactive).
